Hits are enriched below; roughly 3.1% of the tested compounds scored in any of these assays.
MEKK2 mut-MEK5 = MEK5 binding signal on mutant MEKK2 PB1, primary screen, biochemical, multiplex bead flow cytometry, Alexa488-MEK5; 290,000 compounds, 0.35% hits; Alexa488-MEK5 binding to MEKK2 mutant; percent response, % at 10 µM; in the data active = percent response above about 24%, passing the limit was not always enough
PREPL inh = PREPL enzyme inhibitors, primary screen, biochemical, fluorescence polarization | Prolyl endopeptidase-like (Homo sapiens), Q4J6C6 | recombinant PREPL, fluorescence polarization activity-based probe | inhibition, % at 5.96 µM | 320,000 compounds, 0.68% hits | AID 2751, 2010; in the data active = inhibition above about 43%
Target sequence (Q4J6C6 whole entry, looked up): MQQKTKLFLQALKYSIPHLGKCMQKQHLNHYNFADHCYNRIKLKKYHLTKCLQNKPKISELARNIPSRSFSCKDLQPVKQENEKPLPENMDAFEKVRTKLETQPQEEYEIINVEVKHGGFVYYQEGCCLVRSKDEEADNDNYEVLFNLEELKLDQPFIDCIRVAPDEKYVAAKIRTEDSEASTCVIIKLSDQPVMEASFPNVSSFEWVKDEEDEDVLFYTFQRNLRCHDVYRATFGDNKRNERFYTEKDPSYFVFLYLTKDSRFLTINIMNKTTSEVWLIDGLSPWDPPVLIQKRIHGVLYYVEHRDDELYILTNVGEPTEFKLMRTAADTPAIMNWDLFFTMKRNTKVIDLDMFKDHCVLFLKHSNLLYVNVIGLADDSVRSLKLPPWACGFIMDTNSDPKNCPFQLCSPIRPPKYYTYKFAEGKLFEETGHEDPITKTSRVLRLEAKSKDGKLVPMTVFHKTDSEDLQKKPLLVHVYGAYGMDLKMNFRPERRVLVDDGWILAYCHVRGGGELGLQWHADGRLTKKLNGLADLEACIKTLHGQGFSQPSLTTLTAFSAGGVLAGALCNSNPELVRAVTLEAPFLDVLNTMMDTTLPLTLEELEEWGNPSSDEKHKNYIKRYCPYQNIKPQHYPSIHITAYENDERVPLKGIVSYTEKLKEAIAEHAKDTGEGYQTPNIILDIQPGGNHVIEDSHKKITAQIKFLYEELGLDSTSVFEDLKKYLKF
MEKK3 PB1 HTS = modulators of MEKK3-MEK5 PB1 binding, primary screen, biochemical, wildtype MEKK3, multiplex bead flow cytometry, Alexa488-MEK5 | Mitogen-activated protein kinase kinase kinase 3 (Homo sapiens), Q99759 | bead-based flow cytometry, Alexa488-MEK5 binding to MEKK3; actives lie on both sides; 0 = blocked by unlabeled MEK5, 100 = vehicle | binding response (% of control), % at 10 µM | 290,000 compounds, 1.4% hits | AID 1529, 2009;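 active = binding response more than 3 SD above or below the average of its plate-row segment, actives on both sides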;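 also: Alexa488 bead fluorescence after subtracting the streptavidin-only scavenger bead signal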
MEKK2wt PB1 HTS = modulators of MEK5 binding to wildtype MEKK2, primary screen, biochemical, multiplex bead flow cytometry, Alexa488-MEK5. binding response (% of control), % at 10 µM. Mitogen-activated protein kinase kinase kinase 2 (Homo sapiens), Q9Y2U5. 290,000 compounds, 1.1% hits. AID 1531, 2009. Alexa488-MEK5 binding to MEKK2 WT; actives lie on both sides; in the data active = binding response below about 67% or above about 130%
ATG4B inh = ATG4B protease inhibitors, primary screen, biochemical, fluorescence, uHTS; Cysteine protease ATG4B (Homo sapiens), Q9Y4P1; ATG4B cleavage of LC3-PLA2, NBD-HPC fluorescence, 1 h; inhibition, % at 8.33 µM; 340,000 compounds, 0.51% hits; AID 504462, 2011; in the data active = inhibition above about 40%
UBC13 polyUb = UBC13 polyubiquitin chain formation inhibitors, primary screen, biochemical, TR-FRET, uHTS; Ubiquitin-conjugating enzyme E2 N (Homo sapiens), P61088; inhibition, % at 20 µM; 330,000 compounds, 0.47% hits; in the data active = inhibition above about 45%, passing the limit was not always enough
MEKK2wt confirm = modulators of MEK5 binding to wildtype MEKK2, confirmation, biochemical, single concentration, multiplex bead flow cytometry; Alexa488-MEK5 binding to MEKK2 WT; actives lie on both sides; binding response (% of control), % at 10 µM; shares compounds with MEKK3 PB1 HTS; 5,900 compounds, 2.4% hits; in the data active = binding response below about 16% or above about 210%; inactive = in between
MEKK2mut confirm = mutant MEKK2 PB1-MEK5 binding signal retest – biochemical, single concentration, multiplex bead flow cytometry, confirmation; shares compounds with MEKK3 PB1 HTS; Alexa488-MEK5 binding to MEKK2 mutant; percent response, % at 10 µM; 5,900 compounds, 2% hits; in the data active = percent response mostly above about 71%, no sharp cut-off; inactive = mostly below about 38%;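 also: higher means compound restores mutant binding toward wildtype level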
MEKK3 confirm = MEKK3 wild-type PB1 binding to MEK5, inhibitors, confirmation, biochemical, bead multiplex flow cytometry, single concentration, wildtype. shares compounds with MEKK3 PB1 HTS. 5,900 compounds, 1.8% hits. AID 1894, 2009. Alexa488-MEK5 binding to MEKK3; active compounds read low. binding response (% of control), % at 10 µM;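 active = binding response below 72% of control, or above a set upper limit, though filed actives all read lower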;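 also: lower values mean stronger disruption of MEK5 binding to MEKK3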
Numbers stand for hits; – = inactive; · = no result shown; [ ] = another dose, or the depositor's remark.

SMILES	MEKK2 mut-MEK5	PREPL inh	MEKK3 PB1 HTS	MEKK2wt PB1 HTS	ATG4B inh	UBC13 polyUb	MEKK2wt confirm	MEKK2mut confirm	MEKK3 confirm
COc1ccc(N=C2S/C(=C\c3ccc(N4CCOCC4)o3)C(=O)N2CCc2c[nH]c3ccccc23)cc1	99	–	–	161	·	–	–	–	–
Cc1ccc(C)c(N2CCN(C(=O)CCS(=O)(=O)c3ccc4c(c3)oc(=O)n4C)CC2)c1	–	–	–	–	–	–	·	·	·
CC[n+]1c(/C=C/N(C)c2ccccc2)oc2ccccc21	–	–	72[inhibitor]	–	–	–	–	–	–
Cc1n[nH]c(C)c1Sc1ccccc1N=Cc1cc(Cl)cc([N+](=O)[O-])c1O	–	–	–	–	–	–	·	·	·
Cc1ccccc1OCC(=O)OCC(=O)Nc1ncc(Cl)c(C)c1Cl	·	–	·	·	–	–	·	·	·
CCOC(=O)c1ccc(NC(=O)C2(c3ccccc3)CCOCC2)cc1	–	–	–	–	–	–	·	·	·
COc1ccc(-n2ncc3c(SCC(=O)N4CCN(c5ccccc5OC)CC4)ncnc32)cc1	–	–	–	–	–	–	·	·	·
CC(C)(C)C(=O)NC(=S)Nc1cc(C(=O)O)ccc1Cl	–	–	–	–	–	–	·	·	·
NC(N)=N/N=C/c1ccc(Cl)cc1Cl	–	–	129.0	155.0	–	–	–	–	–
N#Cc1c(NC(=O)COC(=O)c2ccc(O)cc2O)sc2c1CCC2	·	–	·	·	–	–	·	·	·
Cc1ccc(C(=O)N2C(=S)C(c3ccc(F)cc3)=NC23CCN(C)CC3)cc1	–	–	–	151	–	–	–	–	–
Cc1cccc(N(Cc2ccccc2)C(=O)c2ccccc2S(C)(=O)=O)c1	–	–	–	–	–	–	·	·	·
COc1ccc(Cl)cc1NC(=O)CSc1nnc(Cc2ccc(C)cc2)c(=O)[nH]1	·	–	·	·	–	–	·	·	·
CCOC(=O)c1ccc(NS(=O)C23CC4CC(CC(C4)C2)C3)cc1 (stereo unspecified)	–	–	–	-6.0[inhibitor]	–	–	–	–	–
CCOC(=O)c1c(NC(=O)c2ccccc2N(C)S(=O)(=O)c2ccccc2)sc2c1CCCC2	–	–	–	–	–	–	·	·	·
COc1ccc(CN(C)CC(O)COc2ccc(-c3ccccc3)cc2)cc1OC (stereo unspecified)	–	–	–	136	–	–	·	·	·
Cc1ccc(CNC(=O)c2ccc(CS(=O)Cc3ccccc3Cl)o2)cc1 (stereo unspecified)	–	–	–	–	–	–	·	·	·
COc1cc([N+](=O)[O-])cc2cc(C(=O)NC(C)(C)C)c(=O)oc12	–	–	–	–	–	–	·	·	·
CCCc1cc(=O)oc2cc(C)cc(OCC(=O)NCCCN3CCOCC3)c12	–	–	–	–	–	–	·	·	·
COCC(=O)Nc1cc(C(=O)Nc2ccccc2C)ccc1Cl	–	–	82[inhibitor]	–	–	–	–	–	–
CC(=O)c1c(C)[nH]c(C(=O)C(C)Sc2nnc(NC3CC3)s2)c1C (stereo unspecified)	·	–	·	·	–	–	·	·	·
Cc1ncc([N+](=O)[O-])n1Cc1ccc(F)cc1	–	–	70[inhibitor]	–	–	–	–	–	–
CCOC(=O)C1CCN(C(=O)c2ccccc2)C(CC)C1=O (stereo unspecified)	·	·	·	·	–	·	·	·	·
O=C(CCCc1nc(-c2ccccc2Cl)no1)NCc1cccnc1	–	–	123	–	–	–	–	–	–
O=C(O)/C=C/C(=O)Nc1ccc(Oc2ccc(NC(=O)/C=C/C(=O)O)cc2)cc1	–	–	150.0	–	·	–	–	–	–
SMILES	MEKK2 mut-MEK5	PREPL inh	MEKK3 PB1 HTS	MEKK2wt PB1 HTS	ATG4B inh	UBC13 polyUb	MEKK2wt confirm	MEKK2mut confirm	MEKK3 confirm
CCn1c(C)c(C(C)=O)c(N2CCN(c3ccccc3)CC2)nc1=S	–	–	–	–	–	–	·	·	·
Cc1c(S(=O)(=O)N2CCN(c3ccccc3)CC2)c(=O)n(C)c(=O)n1C	–	–	–	–	–	–	·	·	·
COC1=NC(=C(c2ccccc2)c2ccccc2)OC1=O	·	·	·	·	–	·	·	·	·
COC(=O)c1sc(N2C(=O)C(O)=C(C(=O)c3ccc(C)o3)C2c2cc(OC)ccc2OC)nc1C (stereo unspecified)	–	–	–	–	·	–	·	·	·
Cc1ccc(S(=O)(=O)NCC(=O)OCC(=O)Nc2ccc3c(c2)OCCO3)cc1	·	–	·	·	–	–	·	·	·
CCc1ccc(CNC(=O)C2CCCN(c3nnc(C)c4c(C)n(-c5ccccc5)nc34)C2)cc1 (stereo unspecified)	–	–	–	–	–	–	·	·	·
Nn1cnc2c(c1=O)C1(CCCCC1)Cc1ccccc1-2	–	–	141	–	–	–	–	–	–
COc1ccc(C(=O)C[n+]2cccc3cc(C)ccc32)cc1	241	–	–	·	–	–	–	–	–
O=C(COc1ccc(Cl)cc1Br)N1CCN(c2ccccc2)CC1	–	–	–	–	–	–	·	·	·
NC(CCCCCP(=O)(c1ccccc1)c1ccccc1)C(=O)O (stereo unspecified)	–	–	–	–	–	–	·	·	·
CCN(CC)CCNC(=O)c1ccc(NC(=O)c2ccc(F)cc2)cc1	–	–	–	–	–	–	·	·	·
CCOc1ccc(Cn2ccnc2)cc1[N+](=O)[O-]	–	–	129	–	–	–	–	–	–
COc1ccc(/C=C/C(=O)Nc2ccc(C(N)=O)cc2)cc1OC	–	–	–	–	–	–	·	·	·
O=C(O)CCCC(=O)N1CCN(c2nc(-c3ccccc3Cl)c3cc(Br)ccc3n2)CC1	26	–	–	–	–	–	–	–	–
Cc1cc(-c2n[nH]c(=S)n2/N=C/C=C/c2ccccc2)n[nH]1	–	–	153	–	–	–	–	–	–
